# Test results taken from PubChem BioAssay (NCATS).
# The source made the active and inactive calls. Calls come from the whole dose curve; as a rule, active = well fitted curve in the direction sought with a large enough effect; inconclusive = small, poorly fitted or top-dose-only effect, or another doubt; inactive = no such curve, though single readings can be large or run the other way.
# Molecular target: Methanococcus maripaludis chaperonin (MmCpn) (UniProt Q6LX38)
# Test: High-Throughput Screening for Modulators of Cytosolic Chaperonin Activity: MmCpn Primary Screen (AID 488978)
# Settings: Purified MmCpn ATPase activity, ADP HTRF detection, 10 min; series mostly up to 76.9 µM
# Text: Chaperonins are key components of the cellular chaperone machinery. These large complexes consist of two stacked 7-9 membered rings, each containing a central cavity. Substrates are folded within the cavity in an ATP-dependent manner. TRiC is a complex of eight different, essential proteins. As each of the genes encoding the eight subunits is essential for cell viability and no protocol has been developed to overexpress this enzyme to high levels, several groups have turned to the archaeal homolog of TRiC from Methanococcus maripaludis (MmCpn) as a model system for the study of the type II chaperonin family.
# MmCpn was kindly provided by the laboratory of Judith Frydman.
# 1. Dispense 1.5 ul enzyme of either TriC at 100 nM or MmCpn at 50 nM final concentration.
# 2. Transfer 23 nl of compound to plate, incubate 5 min at RT.
# 3. 1.5 ul ATP at 30 uM at final concentration dispensed into plate.
# 4. Incubate for 10 minutes at 37C (MmCPN), 30C (TriC).
# 5. 3 ul of the Cisbio ADP Transcreener HTRF detection reagent prepared according to protocol dispensed into plate.
# 6. Incubate for 5 minutes.
# 7. Read using EnVision plate reader at Excitation = 320nm and Emission = 590nm, 665nm
# Sequence of Methanococcus maripaludis chaperonin (MmCpn) (Q6LX38 1-543): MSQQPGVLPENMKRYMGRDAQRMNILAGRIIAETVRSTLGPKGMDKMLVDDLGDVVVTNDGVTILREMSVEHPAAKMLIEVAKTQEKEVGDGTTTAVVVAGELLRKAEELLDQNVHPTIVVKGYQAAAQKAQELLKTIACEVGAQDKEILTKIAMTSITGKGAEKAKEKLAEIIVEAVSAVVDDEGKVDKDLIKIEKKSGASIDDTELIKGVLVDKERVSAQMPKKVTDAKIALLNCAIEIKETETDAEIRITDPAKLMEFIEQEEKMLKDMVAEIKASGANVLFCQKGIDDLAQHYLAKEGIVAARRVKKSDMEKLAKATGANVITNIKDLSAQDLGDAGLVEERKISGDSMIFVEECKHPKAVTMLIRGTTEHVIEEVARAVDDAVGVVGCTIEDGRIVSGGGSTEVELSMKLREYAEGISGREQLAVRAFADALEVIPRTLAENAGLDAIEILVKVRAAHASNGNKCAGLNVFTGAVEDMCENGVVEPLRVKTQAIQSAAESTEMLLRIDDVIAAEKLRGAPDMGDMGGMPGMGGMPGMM
row,Compound,outcome
1,CCc1ccc(/C=C2/SC(=S)NC2=O)cc1,inactive
2,CN1C2CCCC1CC(NC(=O)c1nn(C)c3ccccc13)C2 (centres undefined),inactive
3,O=C1c2ccccc2C(=O)c2c(NCCc3ccc(O)cc3)ccc(NCCc3ccc(O)cc3)c21,inactive
4,S=C(Nc1ccccc1)Nc1nccs1,inactive
5,Oc1cc2c(c(Cl)c1O)CCNCC2c1ccccc1 (centres undefined),inactive
6,N.N.O=C(O)C1(C(=O)O)CCC1.[Pt+2],inactive
7,C/C=C/CC(C)C(O)C1C(=O)NC(CC)C(=O)N(C)CC(=O)N(C)C(CC(C)C)C(=O)NC(C(C)C)C(=O)N(C)C(CC(C)C)C(=O)NC(C)C(=O)NC(C)C(=O)N(C)C(CC(C)C)C(=O)N(C)C(CC(C)C)C(=O)N(C)C(C(C)C)C(=O)N1C (centres undefined),inactive
8,N#C/C(=C\c1ccc(O)c(O)c1)C(=O)Nc1ccccc1,inactive
9,O=Nc1c(-c2c(O)[nH]c3ccccc23)[nH]c2ccccc12,inactive
10,CC[N+](CC)(CC)CC,inactive
11,Cc1cccc(/C=C/c2ccccc2)n1,inactive
12,C1CCC(N=C(NC23CC4CC(CC(C4)C2)C3)N2CCOCC2)CC1,inactive
13,Nc1c(S(=O)(=O)O)cc(Nc2ccc(Nc3nc(Cl)nc(Nc4ccc(S(=O)(=O)O)cc4)n3)c(S(=O)(=O)O)c2)c2c1C(=O)c1ccccc1C2=O,inactive
14,C[C@H](Cc1ccccc1)Nc1ncnc2c1ncn2[C@@H]1O[C@H](CO)[C@@H](O)[C@H]1O,inactive
